TIM10 inh – TIM10 yeast growth inhibition; S. cerevisiae TIM10 strain growth, BacTiter-Glo luminescence, 24 h; inhibition, % at 10 µM; 330,000 tested, 1.4% active; AID 463195;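 active = inhibition of 40% or more at the single tested concentration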;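 note: wild-type TIM10 isogenic control strain grown at permissive 25 °C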
tim10-1 inh – inhibits growth of tim10-1 mutant yeast; S. cerevisiae tim10-1 ts strain growth, BacTiter-Glo, 24 h; inhibition, % at 20 µM; 330,000 tested, 2.2% active; AID 463190;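 active = inhibition of at least 40%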;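 note: mutant grown at 25 °C; 0% = DMSO wells with yeast and 100% = wells holding no yeast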
tim23-1 inh – growth inhibitors of tim23-1 mutant yeast; inhibition, % at 20 µM; S. cerevisiae tim23-1 growth, BacTiter-Glo luminescence, 24 h; 330,000 tested, 1.3% active;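 active = growth inhibition of the mutant yeast at or above 50%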;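 note: temperature-sensitive mutant grown at 25 °C; plate controls were DMSO-treated mutant yeast for no effect and medium wells lacking yeast for full effect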
PfHsp90 yeast 2 – reduces growth (ATP signal) of yeast expressing P. falciparum Hsp90 | S. cerevisiae expressing PfHsp90, BacTiter-Glo ATP, 48 h; yeast lacking PDR1 and PDR3 efflux regulators | inhibition, % at 9.4 µM | 310,000 tested, 0.32% active;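 active = every replicate shows inhibition above about 80%, whatever the replicate mean, limit read from the data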;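 note: 0% = DMSO neutral controls and 100% = 20 µM radicicol positive controls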
NLRP3 yeast inh – NALP3 inhibition in yeast. Yeast reconstituted NLRP3/ASC/caspase-1, beta-gal luminescence, 24 h. inhibition, % at 10 µM. 330,000 tested, 0.39% active. AID 2825;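 active = inhibition of 50% or more; inactive = inhibition below 50%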;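 note: plate controls were induced DMSO wells for no effect and uninduced yeast grown without galactose for full effect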
tim10 confirm – confirmation of TIM10 yeast growth inhibitors; shares compounds with TIM10 inh; inhibition, % at 10 µM; 4,600 tested, 63% active; AID 463215; S. cerevisiae tim10 strain growth, BacTiter-Glo luminescence, 24 h;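 active = inhibition of yeast growth at or above a set limit in either of two replicates at 10 µM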;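 note: this counterscreen used the strain with wild-type TIM10; 0% = yeast with DMSO and 100% = medium wells lacking yeast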
* marks the source's active call; other numbers are inactive results; · = not tested or not shown. Hits are enriched below; roughly 3.7% of the tested compounds scored in any of these assays.

SMILES	TIM10 inh	tim10-1 inh	tim23-1 inh	PfHsp90 yeast 2	NLRP3 yeast inh	tim10 confirm
CCN1CCN(c2nc3c(C)cccn3c(=O)c2/C=C(\C#N)C(=O)NCCOC)CC1	-2.5	26.7	6.7	-5.5	8.5	·
COC(=O)C1=C(C)N(c2ccc(Cl)cc2)/C(=C/c2cccs2)C1=O	47.4*	31.6	37.4	1.5	14.3	-0.1
O=C(c1ccc2c(=O)n3c(nc2c1)CCCCC3)N1CCN(c2ccc([N+](=O)[O-])cc2)CC1	17.7	8.9	19.6	17.4	19.4	·
COc1ccc(CN2C(=O)c3cccnc3C2=O)cc1S(=O)(=O)NC1CCCCC1C (stereo not drawn)	5.6	1.6	10.4	-3.0	8.9	·
COc1ccc(-n2cc(CN(C)C(C)c3ccncn3)c(-c3cccc(F)c3)n2)cc1 (stereo not drawn)	15.8	-14.3	19.6	·	14.1	·
O=C(Nc1ccc(Cl)c(Cl)c1)Nc1ccccc1NS(=O)(=O)c1cccs1	46.9*	19.5	-142.4	5.3	4.9	25.4
CCOC(=O)Cc1csc(NC(=S)NC(=O)c2ccccc2Br)n1	42.4*	34.3	36.5	-9.4	-4.4	-7.0
O=C1Nc2ccc(Br)cc2C12NNc1ccccc1O2 (stereo not drawn)	45.5*	21.7	-19.9	105.9*	22.7	69.2*
c1ccc(CSc2nnc(Cc3ccccc3)o2)cc1	5.8	21.1	16.2	-3.5	10.3	·
O=[N+]([O-])c1ccc(O)c(/C=N/n2cnc3ccccc32)c1	40.8*	29.1	37.4	-34.1	26.8	65.8*
COc1ccc(C(=O)CSc2nc3ccccc3n2CC(=O)c2ccccc2)cc1	26.3	32.8	46.1	-23.9	23.3	·
Cc1cc(NC(=O)Nc2cccc(Cl)c2)n(-c2ccccc2)n1	-11.5	11.8	12.5	2.8	5.6	·
CCOc1ccc(/C=N/NC(=S)NC2CC3C=CC2C3)cc1 (stereo not drawn)	20.3	14.1	7.7	6.1	0.1	·
COc1ccc(C2=NN(C(N)=S)C(c3ccccc3)C2)cc1 (stereo not drawn)	40.9*	31.0	33.4	8.6	21.9	26.5
Cc1ccc(S(=O)(=O)n2ccc3cccnc32)cc1	0.6	8.4	15.1	10.6	43.8	·
CCOC(=O)c1ccc2ncc(C(=O)OCC)c(NCCN3CCOCC3)c2c1	0.7	-2.0	22.9	-12.1	23.2	·
O=C(CN1CCN(S(=O)(=O)c2ccccc2)CC1)Nc1cccc(C(F)(F)F)c1	40.8*	31.3	8.0	56.7	13.9	7.6
Cc1ccc(CSc2nnc(-c3ccncc3)n2N)cc1	41.9*	-7.7	1.7	·	10.7	8.4
S=C(Nc1ccccc1)Nc1cc(Cl)ccc1Oc1ccccc1	47.5*	35.1	45.9	5.4	-4.8	-7.2
Nc1[nH]c(=O)nc(Nc2ccccc2)c1N=O	5.0	-1.2	-13.3	-25.1	24.1	·
NS(=O)(=O)c1ccc(CCNC(=O)CSc2ccc([N+](=O)[O-])cc2)cc1	-5.8	3.1	15.4	20.4	-6.2	·
O=C(CSc1ccccc1Cl)N1CCOCC1	8.4	13.5	7.0	11.1	0.4	·
O=C(COC(=O)c1c(F)cccc1F)NCc1cccs1	70.7*	-4.6	7.9	·	13.0	-1.3
COc1ccc(-c2[nH]n(-c3ccc([N+](=O)[O-])cc3)c(=O)c2C=NCc2ccncc2)cc1	42.9*	36.2	32.6	22.2	8.5	6.7
Cc1c(C(=O)c2ccc(F)cc2F)c2ccccn2c1CCC#N	15.4	27.5	18.3	18.8	30.0	·
SMILES	TIM10 inh	tim10-1 inh	tim23-1 inh	PfHsp90 yeast 2	NLRP3 yeast inh	tim10 confirm
Cc1ccc(NC(=O)CN(C)C(=O)COc2cccc3ccc(C)nc23)cc1	2.6	5.2	-4.5	38.2	9.2	·
Oc1ccc(/C=N/Nc2cc(N3CCCC3)nc(N3CCCC3)n2)cc1	22.3	20.4	27.3	16.6	30.0	·
Cc1cc2nc(/C=C/c3cccnc3)[nH]c2cc1C	51.2*	-3.8	37.5	5.8	24.5	68.7*
Cc1cc(/C=C(\C#N)C(=O)NCc2ccco2)c(C)[nH]1	-2.5	15.5	7.5	9.0	9.2	·
CC1CCCCN1Cc1c(O)ccc2c(=O)c(-c3nc4ccccc4s3)c(N)oc12 (stereo not drawn)	41.7*	22.5	46.1	-9.9	22.1	25.1
O=C(Nc1ccc(S(=O)(=O)N2CCCC2)cc1)c1cc(F)c(F)cc1Cl	40.6*	37.6	36.5	-11.9	7.5	32.8*
CNC(=O)c1cc2c(ccc3ccccc32)o1	61.3*	37.7	37.5	3.9	19.6	58.7*
